# Where “and” joins values, the source holds several entries; their conditions need not be identical. Equal entries are not always repeated. Records with an inconclusive call do not appear. A number with no mark means an inactive call. Calls of active or inactive are those of the source. Calls come from the whole dose curve; tested in HEK293 reporter line.
# Assay: qHTS for Inhibitors of the Functional Ribonucleoprotein Complex (vRNP) of Lassa (LASV) Arenavirus: Viability assay - alamar blue signal for LASV Primary Screen (AID 1347083)
# Conditions: cell viability, alamar blue fluorescence (LASV minigenome counter-screen); series mostly up to 57.5 µM; activity change, negative = reduced viability: at the top concentration
# % is set by controls: 0 for no effect and ±100 for the full control effect; potency is the fitted concentration of half-maximal effect.
# Note: nearly all actives have a fitted effect of over 80% in size.
SMILES,"activity change, negative = reduced viability [%]",Potency
CC1(C)S[C@@H]2[C@H](NC(=O)[C@H](N)c3ccccc3)C(=O)N2[C@H]1C(=O)O,0.438,–
O[C@@H](CNC[C@H](O)[C@H]1CCc2cc(F)ccc2O1)[C@@H]1CCc2cc(F)ccc2O1,–,inactive
CC(C)(C(=O)O)c1ccc(C(O)CCCN2CCC(C(O)(c3ccccc3)c3ccccc3)CC2)cc1 (stereo not drawn),–,inactive
Cc1nccn1CC1CCc2c(c3ccccc3n2C)C1=O (stereo not drawn),–,inactive
CC(C)C(=O)Nc1ccc([N+](=O)[O-])c(C(F)(F)F)c1,–,inactive
Cc1[nH]cnc1CN1CCc2c(c3ccccc3n2C)C1=O,-0.138,–
OCCN1CCN(CCCN2c3ccccc3Sc3ccc(C(F)(F)F)cc32)CC1,–,inactive
O[C@@H]1CO[C@H]2[C@@H]1OC[C@@H]2O,9.52,–
CN(C/C=C/C#CC(C)(C)C)Cc1cccc2ccccc12,27.1,–
CC(C)(C#N)c1cc(Cn2cncn2)cc(C(C)(C)C#N)c1,–,inactive
Cc1cccc(Nc2ccccc2C(=O)O)c1C,3.71,–
C[C@]12CC[C@@H]3c4ccc(O)cc4C[C@@H](CCCCCCCCCS(=O)CCCC(F)(F)C(F)(F)F)[C@H]3[C@@H]1CC[C@@H]2O (stereo partly drawn),–,inactive
Nc1ccc(O)c(C(=O)O)c1,-6.93,–
CCOC(=O)[C@H](CCc1ccccc1)N[C@@H](C)C(=O)N1Cc2cc(OC)c(OC)cc2C[C@H]1C(=O)O,2.3,–
OCCN1C[C@H](O)[C@@H](O)[C@H](O)[C@H]1CO,-0.305,–
Nc1[nH]c(=O)ncc1F,-4.99,–
CN(C)C(=O)C(CCN1CCC(O)(c2ccc(Cl)cc2)CC1)(c1ccccc1)c1ccccc1,-74.4,–
CCCCc1oc2ccc(NS(C)(=O)=O)cc2c1C(=O)c1ccc(OCCCN(CCCC)CCCC)cc1,-12.9,–
CC1=C(C(=O)O)N2C(=O)[C@@H](NC(=O)[C@H](N)c3ccccc3)[C@H]2SC1,4.49,–

SMILES,"activity change, negative = reduced viability [%]",Potency
CC/C(=C(\c1ccccc1)c1ccc(OCCN(C)C)cc1)c1ccccc1,–,inactive
O=c1[nH]cc(F)c(=O)[nH]1,-67.8,–
COc1cc2c(c(OC)c1OC)-c1ccc(OC)c(=O)cc1[C@@H](NC(C)=O)CC2,–,inactive
O=C(CCCCCCC(=O)Nc1ccccc1)NO,–,8.91 µM (active) and 7.69 µM (active)
Cc1cn([C@H]2C=C[C@@H](CO)O2)c(=O)[nH]c1=O,–,inactive
CC(C)C1CCC(C(=O)N[C@H](Cc2ccccc2)C(=O)O)CC1 (stereo partly drawn),–,inactive
CN1CCC[C@@H]1Cc1c[nH]c2ccc(CCS(=O)(=O)c3ccccc3)cc12,3.24,–
CCOC(=O)C1=C(C)NC(C)=C(C(=O)OC)C1c1cccc(Cl)c1Cl (stereo not drawn),–,inactive
NC(=O)N/N=C/c1ccc([N+](=O)[O-])o1,–,inactive
COc1cc2ncnc(Nc3ccc(F)c(Cl)c3)c2cc1OCCCN1CCOCC1,–,2220 nM (active)
CCN(CC)CCCC(C)Nc1ccnc2cc(Cl)ccc12 (stereo not drawn),–,inactive
COC(=O)Nc1nc2ccc(C(=O)c3cccs3)cc2[nH]1,–,54.4 nM (active)
Cc1cn[nH]c1,–,inactive
O=C1OCCN1/N=C/c1ccc([N+](=O)[O-])o1,-19.3,–
CC(=O)O[C@@]12CO[C@@H]1C[C@H](O)[C@@]1(C)C(=O)[C@H](O)C3=C(C)[C@@H](OC(=O)[C@H](O)[C@@H](NC(=O)OC(C)(C)C)c4ccccc4)C[C@@](O)([C@@H](OC(=O)c4ccccc4)[C@H]21)C3(C)C,-91,–
Cc1ccc(C(=O)c2cc(O)c(O)c([N+](=O)[O-])c2)cc1,–,inactive
CCN(CC)C(=S)SSC(=S)N(CC)CC,–,122 nM (active)
Cn1c(=O)c2c(ncn2CC(O)CO)n(C)c1=O (stereo not drawn),–,inactive
CCCNC(=O)NS(=O)(=O)c1ccc(Cl)cc1,–,inactive

# Assay: qHTS for Inhibitors of the Functional Ribonucleoprotein Complex (vRNP) of Lymphocytic Choriomeningitis Arenaviruses (LCMV): Viability assay - alamar blue signal for LCMV Primary Screen (AID 1347085)
# Conditions: alamar blue viability counter-screen, LCMV vRNP screen cells; series mostly up to 57.5 µM; activity change, negative = lower viability: at the top concentration
SMILES,"activity change, negative = lower viability [%]",Potency
CC1(C)S[C@@H]2[C@H](NC(=O)[C@H](N)c3ccccc3)C(=O)N2[C@H]1C(=O)O,0.411,–
O[C@@H](CNC[C@H](O)[C@H]1CCc2cc(F)ccc2O1)[C@@H]1CCc2cc(F)ccc2O1,–,inactive
CC(C)(C(=O)O)c1ccc(C(O)CCCN2CCC(C(O)(c3ccccc3)c3ccccc3)CC2)cc1 (stereo not drawn),–,inactive
Cc1nccn1CC1CCc2c(c3ccccc3n2C)C1=O (stereo not drawn),–,inactive
CC(C)C(=O)Nc1ccc([N+](=O)[O-])c(C(F)(F)F)c1,–,inactive
Cc1[nH]cnc1CN1CCc2c(c3ccccc3n2C)C1=O,-0.273,–
OCCN1CCN(CCCN2c3ccccc3Sc3ccc(C(F)(F)F)cc32)CC1,–,inactive
O[C@@H]1CO[C@H]2[C@@H]1OC[C@@H]2O,1.73,–
CN(C/C=C/C#CC(C)(C)C)Cc1cccc2ccccc12,13.8,–
CC(C)(C#N)c1cc(Cn2cncn2)cc(C(C)(C)C#N)c1,–,inactive
Cc1cccc(Nc2ccccc2C(=O)O)c1C,3.71,–
C[C@]12CC[C@@H]3c4ccc(O)cc4C[C@@H](CCCCCCCCCS(=O)CCCC(F)(F)C(F)(F)F)[C@H]3[C@@H]1CC[C@@H]2O (stereo partly drawn),17.8,–
Nc1ccc(O)c(C(=O)O)c1,0.671,–
CCOC(=O)[C@H](CCc1ccccc1)N[C@@H](C)C(=O)N1Cc2cc(OC)c(OC)cc2C[C@H]1C(=O)O,1.09,–
Nc1[nH]c(=O)ncc1F,-5.71,–
CCCCc1oc2ccc(NS(C)(=O)=O)cc2c1C(=O)c1ccc(OCCCN(CCCC)CCCC)cc1,-0.734,–
CC1=C(C(=O)O)N2C(=O)[C@@H](NC(=O)[C@H](N)c3ccccc3)[C@H]2SC1,2.48,–
CC/C(=C(\c1ccccc1)c1ccc(OCCN(C)C)cc1)c1ccccc1,15.8,–

SMILES,"activity change, negative = lower viability [%]",Potency
COc1cc2c(c(OC)c1OC)-c1ccc(OC)c(=O)cc1[C@@H](NC(C)=O)CC2,–,inactive
O=C(CCCCCCC(=O)Nc1ccccc1)NO,–,7690 nM (active)
Cc1cn([C@H]2C=C[C@@H](CO)O2)c(=O)[nH]c1=O,–,inactive
CC(C)C1CCC(C(=O)N[C@H](Cc2ccccc2)C(=O)O)CC1 (stereo partly drawn),–,inactive
CN1CCC[C@@H]1Cc1c[nH]c2ccc(CCS(=O)(=O)c3ccccc3)cc12,0.28,–
CCOC(=O)C1=C(C)NC(C)=C(C(=O)OC)C1c1cccc(Cl)c1Cl (stereo not drawn),–,inactive
NC(=O)N/N=C/c1ccc([N+](=O)[O-])o1,–,inactive
COc1cc2ncnc(Nc3ccc(F)c(Cl)c3)c2cc1OCCCN1CCOCC1,–,1110 nM (active)
CCN(CC)CCCC(C)Nc1ccnc2cc(Cl)ccc12 (stereo not drawn),–,inactive
COC(=O)Nc1nc2ccc(C(=O)c3cccs3)cc2[nH]1,–,27.3 nM (active)
Cc1cn[nH]c1,–,inactive
O=C1OCCN1/N=C/c1ccc([N+](=O)[O-])o1,-24.9,–
CC(=O)O[C@@]12CO[C@@H]1C[C@H](O)[C@@]1(C)C(=O)[C@H](O)C3=C(C)[C@@H](OC(=O)[C@H](O)[C@@H](NC(=O)OC(C)(C)C)c4ccccc4)C[C@@](O)([C@@H](OC(=O)c4ccccc4)[C@H]21)C3(C)C,-85.9,–
Cc1ccc(C(=O)c2cc(O)c(O)c([N+](=O)[O-])c2)cc1,–,inactive
CCN(CC)C(=S)SSC(=S)N(CC)CC,–,863 nM (active)
Cn1c(=O)c2c(ncn2CC(O)CO)n(C)c1=O (stereo not drawn),–,inactive
CCCNC(=O)NS(=O)(=O)c1ccc(Cl)cc1,–,inactive

# Reference: PubChem BioAssay (NCATS)
